We go through 16 compounds from PubChem BioAssay (NCI).

Where “and” joins values, the source holds several entries; their conditions need not be identical. Equal values may be shown once. About 83,000 compounds went through this panel and 20% of them were active in at least one assay; those are over-represented in the sample as a whole.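 Treatment: one concentration, 48 hours, 96-well format. Scoring: percent growth, with anything below 10 considered active.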 Calls of active or inactive are those of the source.

The experiment relates to K-562 leukemia. The experiment in a line: NCI-60 one-dose screen, 48 h (100 = growth as untreated, 0 = no growth, -100 = all killed). The following applies: 10 µM unless noted.
Turning to `C[n+]1c(/C=C/c2ccc([N+](=O)[O-])cc2)ccc2ccccc21`, the growth is 88.7% (inactive). On to `c1ccc2c(c1)Nc1cc3ccccc3cc1N2`, for which the growth is 20.9% (inactive). As for `CCOC(=O)/C(=C\c1ccc(-c2ccccc2)cc1)C(C)=O`, the figure is 101% (inactive); as for `NC(N)=N/N=C/c1ccc([N+](=O)[O-])o1`, 94.6% (inactive). Turning to `CCCCCCCCCCCCCCCC[N+](C)(CCO)Cc1cnc[nH]1` (stereo unspecified), the growth was -61.6% (active). To `COC(=O)c1nc(=S)[nH]c(C(=O)OC)c1C(=O)c1ccc2ccccc2c1` belongs 102% (inactive); to `CCC(=O)Sc1ccccc1C(=O)Nc1ccc(Cl)cc1`, 19.4% (inactive). As for `Cc1ccnc(NC(c2ccccc2)c2ccc3cccnc3c2O)c1` (stereo unspecified), the growth is 21.4% (inactive). For `CC1SC(=S)N(c2ccc(Cl)cc2)C1=O` (stereo unspecified), the growth is 84.1% (inactive) and 78.8% (inactive). As for `CCN1/C(=C\c2cc[n+](CC)c3ccccc23)C=Cc2ccccc21`, the figure is 16.4% (inactive); as for `Cc1ccc(C(=Nc2ccccc2)N=P(c2ccccc2)(c2ccccc2)c2ccccc2)cc1`, 15.6% (inactive); as for `CC(C)(C)c1ccc(O)c(C2CCCCC2)c1`, 89.8% (inactive).

On to `Cc1ccc(NS(=O)(=O)c2ccc(C)cc2)cc1`, for which the growth was 85.7% (inactive) and 101% (inactive). In the case of `O=C(O)C1C2CC3C(OC(=O)C31)C2Br` (stereo unspecified), the growth is 113% (inactive) and 110% (inactive).

As to `C=CCOc1ccc(N=NC(C#N)C#N)cc1`, the growth is 38.2% (inactive).

For the compound `CN(C)c1ccc(C(=C2C=CC(=[N+](C)C)C=C2)c2ccc(N(C)C)cc2)cc1` (tested in a mixture with another compound), the growth was -55.3% (active).
